Screening data as filed in PubChem.
JMJD2A Tudor inh – inhibitors of human JMJD2A Tudor domain; O75164; AlphaScreen JMJD2A-Tudor / H3K4me3 peptide binding; hit rate 4.4% among 390,000; Potency, µM (series often up to 114 µM), inactives show top-dose activity change, negative = inhibition, most hits filed as inhibitors; also: % is scaled to controls: 0 for no effect and ±100 for the full control effect; nearly all actives have a fitted effect of over 50% in size
HP1b binding inh – HP1-beta chromodomain-methylated histone interaction inhibition; P83916; Potency, µM (series often up to 114 µM), inactives show at the top dose activity change, negative = inhibition, most hits filed as inhibitors; AlphaScreen HP1-beta / biotin-H3K9me3 peptide binding; hit rate 0.56% among 390,000; also: nearly all actives have a fitted effect of over 70% in size
Target sequence (P83916 whole entry, looked up): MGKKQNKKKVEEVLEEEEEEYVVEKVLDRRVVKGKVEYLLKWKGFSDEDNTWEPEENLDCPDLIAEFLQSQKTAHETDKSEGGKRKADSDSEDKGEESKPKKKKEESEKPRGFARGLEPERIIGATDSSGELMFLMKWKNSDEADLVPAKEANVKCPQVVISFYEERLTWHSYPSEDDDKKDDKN
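HP1-beta protein (50 nM final) preincubated 30 min at room temperature with biotinylated H3(1-18)K9me3 peptide (50 nM) in PBS pH 7.4, 0.01% Tween-20, then compound added for 30 min. AlphaScreen streptavidin donor/nickel chelate acceptor beads (10 ug/mL final), 30 min dark, luminescence read.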
L3MBTL1 inh – L3MBTL1 (human) inhibition | AlphaScreen L3MBTL1–H3K9me1 peptide binding | Potency, µM (top dose mostly 57.1 µM), for inactives: at the top dose activity, negative = inhibition, actives largely listed as inhibitors | hit rate 0.66% among 230,000; also: % is scaled to controls: 0 for no effect and ±100 for the full control effect; nearly all actives have a fitted effect of over 60% in size
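First, the protein-peptide complex forms for 30 min at room temperature (L3MBTL1 50 nM, biotinylated H3K9me1 peptide 75 nM). Next, compounds are pin-transferred and incubated 30 min. Finally, AlphaScreen beads are added and read after 30 min.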
Sfp PPTase inh – inhibitors of Bacillus subtilis Sfp phosphopantetheinyl transferase; Potency, µM, for inactives: largest response in the series, negative = inhibition, most hits filed as inhibitors; hit rate 3.5% among 310,000; Q9F4F7; AID 1490; Biochemical Sfp PPTase activity, qHTS;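 also: the enzyme is Sfp with the accession as filed and its product quenches rhodamine fluorescence; 0% = enzyme reaction without inhibitor and -100% = no enzyme wells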
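Compounds were incubated with enzyme (final 15 nM) for 15 min at room temperature before substrate addition started the reaction. Fluorescence at 525 nm excitation, 598 nm emission was recorded immediately and after 30 minutes.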
BAZ2B inh – blocks human BAZ2B; AlphaScreen BAZ2B-H3K14Ac peptide displacement; Potency, µM (highest dose often 114 µM), for the others: at the highest dose activity change, negative = inhibition, usual class: inhibitors; AID 504333; hit rate 4.4% among 360,000; also: % is scaled to controls: 0 for no effect and ±100 for the full control effect; nearly all actives have a fitted effect of over 60% in size
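In this displacement format the biotinylated H3(5-23) peptide acetylated at Lys14 serves as ligand at 50 nM, with BAZ2B at 50 nM in PBS pH 7.4 containing 0.01% Tween-20. Donor and acceptor beads are 10 ug/mL final.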
G9a block – inhibitors of human histone lysine methyltransferase G9a | Q96KQ7 | hit rate 8.8% among 350,000 | Potency, µM (series often up to 102 µM), for the others: at the highest dose activity, negative = inhibition, usual class: inhibitors | AID 504332 | G9a H3K9 monomethylation, AlphaScreen, 2 h; also: % is scaled to controls: 0 for no effect and ±100 for the full control effect; nearly all actives have a fitted effect of over 75% in size
Target sequence (Q96KQ7 913-1193 limits assumed): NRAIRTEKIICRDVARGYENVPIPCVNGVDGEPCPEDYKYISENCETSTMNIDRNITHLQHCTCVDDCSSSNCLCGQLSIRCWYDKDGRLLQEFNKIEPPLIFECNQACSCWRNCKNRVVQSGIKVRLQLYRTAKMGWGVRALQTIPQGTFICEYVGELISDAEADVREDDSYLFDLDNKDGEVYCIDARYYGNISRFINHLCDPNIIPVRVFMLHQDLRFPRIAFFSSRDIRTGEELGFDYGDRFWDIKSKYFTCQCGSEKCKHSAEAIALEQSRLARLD
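Methyltransferase reactions run at room temperature for 2 h (20 nM enzyme, 500 nM biotin-H3K9 peptide, 20 uM SAM) after a 15 min compound preincubation; product detected by AlphaScreen beads and anti-H3K9me1 antibody.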
An asterisk follows results filed as active; [ ] = remark or other dose. Most compounds without a hit are left out; they make up all but 12% or so of the library. Calls follow the shape of the dose curve; as a rule, active = well fitted curve in the direction sought with a large enough effect; inconclusive = small, poorly fitted or top-dose-only effect, or another doubt; inactive = no such curve, though single readings can be large; an effect the other way counts as inactive or inconclusive. Potency is read from the fitted curve at half-maximal effect.

What do the screens show for `O=C(CSc1nnc(-c2ccccc2)n1Cc1ccco1)NCc1ccc2c(c1)OCO2`?
JMJD2A Tudor inh: -29.7%; HP1b binding inh: 15.4%; Sfp PPTase inh: inconclusive; BAZ2B inh: 1.3%; G9a block: 44.7µM*

Results for CCn1c(=O)sc2cc(NS(=O)(=O)c3ccc(C)cc3)ccc21 ?
JMJD2A Tudor inh: -18.8%; HP1b binding inh: 7.7%; BAZ2B inh: -7.8%; G9a block: 2.4%[59 µM]

What do the screens show for `COc1ccc(-c2oc3ccc(-c4cc(OC)c(OC)c(OC)c4)cc3c2C#Cc2ccsc2)cc1`?
JMJD2A Tudor inh: -27.1%; HP1b binding inh: 9.6%; L3MBTL1 inh: 8.1%; Sfp PPTase inh: -1.2%; BAZ2B inh: -28.6%; G9a block: 10.0%

Results for CCCCC1NC(C(=O)O)CS1 (stereo not given) ?
JMJD2A Tudor inh: 31.6µM*; HP1b binding inh: inconclusive; L3MBTL1 inh: 14.4%; Sfp PPTase inh: inconclusive; BAZ2B inh: 50.1µM*; G9a block: 5.01µM*

What do the screens show for `CCC(CC)COC(=O)C1=C(C)NC(=O)NC1c1cccc([N+](=O)[O-])c1` (stereo not given)?
JMJD2A Tudor inh: -15.6%; HP1b binding inh: 36.0%; L3MBTL1 inh: -3.8%; Sfp PPTase inh: 14.3%; BAZ2B inh: -0.1%; G9a block: -7.7%

Results for CN1/C(=C\C=C2/C(=O)Oc3ccccc3C2=O)C(C)(C)c2ccccc21 ?
JMJD2A Tudor inh: 3.4%; HP1b binding inh: -1.3%; L3MBTL1 inh: -11.4%; Sfp PPTase inh: 17.7%; BAZ2B inh: inconclusive; G9a block: inconclusive

How did O=C(O)c1ccc(NC(=S)NC(=O)c2ccc(-c3ccc(Br)cc3)o2)cc1 do in these assays?
JMJD2A Tudor inh: 15.8µM*; HP1b binding inh: 56.2µM*; Sfp PPTase inh: 44.7µM*; BAZ2B inh: 39.8µM*; G9a block: 39.8µM*

How did CCOc1cc(/C=C2/C(=O)NN(c3cccc(Cl)c3)C2=O)ccc1O do in these assays?
JMJD2A Tudor inh: inconclusive; HP1b binding inh: -18.0%; L3MBTL1 inh: -7.6%; Sfp PPTase inh: 11.7%; BAZ2B inh: 35.5µM*; G9a block: 31.6µM*

What do the screens show for `COc1ccc(-c2cc3ncc(C)n3c(Nc3ncccc3C(N)=O)n2)cc1OC`?
G9a block: 18.9µM*

Results for CCOC(=O)c1c(Cc2ccccc2)c[nH]c1C ?
JMJD2A Tudor inh: -10.2%; HP1b binding inh: -12.9%; Sfp PPTase inh: 7.6%; BAZ2B inh: -14.9%; G9a block: 56.2µM*

How did Cc1ccc(NC(=O)c2cc(S(=O)(=O)N3CCC4(CC3)OCCO4)ccc2F)cc1Cl do in these assays?
JMJD2A Tudor inh: -27.2%; HP1b binding inh: -9.7%; BAZ2B inh: 2.7%; G9a block: -4.6%[59 µM]

Results for O=S(=O)(NCc1nc2cccnc2n1Cc1ccccc1)c1ccc2c(c1)CCCC2 ?
JMJD2A Tudor inh: -32.3%; HP1b binding inh: 25.3%[57 µM]; BAZ2B inh: -11.0%; G9a block: -8.0%[59 µM]

What do the screens show for `COc1ccc(OCc2cc(C(=O)O)c(C)o2)cc1`?
L3MBTL1 inh: inconclusive; Sfp PPTase inh: 18.7%; BAZ2B inh: 79.4µM*; G9a block: 44.7µM*

How did O=[N+]([O-])c1cc(Cl)ccc1N1CCOCC1 do in these assays?
JMJD2A Tudor inh: -22.0%; HP1b binding inh: 15.5%; L3MBTL1 inh: -6.3%; Sfp PPTase inh: -1.9%; BAZ2B inh: inconclusive; G9a block: inconclusive

Results for COc1ccc(CC(=O)Nc2cc(Cl)ccc2N2CCCC2)cc1 ?
JMJD2A Tudor inh: -26.4%; HP1b binding inh: 11.3%; Sfp PPTase inh: 9.2%; BAZ2B inh: -10.0%; G9a block: 44.7µM*

Results for COc1cc(CNCc2cccc(OC)c2OC)cc(OC)c1 ?
JMJD2A Tudor inh: 25.1µM*; HP1b binding inh: inconclusive; L3MBTL1 inh: 27.4%[2.29 µM]; Sfp PPTase inh: -1.5%; BAZ2B inh: 50.4%; G9a block: 33.9%[0.501 µM]

Results for O=C(COc1cccnc1[N+](=O)[O-])Nc1ccc2c(c1)OC(F)(F)O2 ?
JMJD2A Tudor inh: -12.0%; HP1b binding inh: 15.4%; L3MBTL1 inh: 4.1%; Sfp PPTase inh: 2.1%; BAZ2B inh: -8.3%; G9a block: 14.6%[59 µM]
